Data on 39 molecules can be found in PubChem BioAssay (NCI).

Molecules are shown by their SMILES. About 79,000 compounds went through this panel and 15% of them were active in at least one assay; those are over-represented in the sample as a whole. Values without a mark were called inactive. Calls of active or inactive are those of the source. Cut-off read from the data, not from the text of the source: active = growth inhibition above about 70%; inactive = the rest.

The first test can be described thus: NCI Yeast Anticancer Drug Screen. Data for the bub3 strain (AID 167). The following applies: S. cerevisiae bub3 mutant strain, at 100.0 µM, active compounds read high. In short, it runs like this: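 Whole-cell yeast assay. The mutant strain was incubated with compounds, and growth inhibition was determined by comparison with vehicle-treated cells.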
With `O=C(O)c1ccccc1/C=N/N=C1c2ccccc2-c2ccccc21`, the growth inhibition is 4%.
Turning to `O=C1CC(=O)c2ccccc21`, the growth inhibition is 35%.
On the same count and under the same terms, for `Nc1ncnc2c1ncn2C1OC(CO)CC1O` (stereo unspecified) the value was 92% (active).

The nature of the next test: NCI Yeast Anticancer Drug Screen. Data for the wt2 strain (AID 169).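 Note: 0% = growth of vehicle-treated yeast cultures.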 The following applies: S. cerevisiae wt2 strain growth inhibition; at 1.2 µM; active compounds read high. In short, it runs like this:
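Against vehicle-treated controls, the growth of yeast exposed to each compound was compared, and the inhibition was recorded.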
As for `CS(=O)(=O)SCc1ccc([N+](=O)[O-])cc1`, the growth inhibition was -1%.
Regarding `Cc1csc(=S)n1OC(=O)NC1CCCCC1`, the growth inhibition was -23%.
Same read-out and setting: the value for `CCOc1ccc(NC(=O)C2=C(C)NC(C)=C(C(=O)Nc3ccc(OCC)cc3)C2c2cccc([N+](=O)[O-])c2)cc1` was -3%; that for `CC(C)(C)N=C(NO)c1ccccc1` was 1%; that for `CCCCC/C(=C(\C#N)C(=O)OCC)c1ccccc1` was -3%.
As for `O=C(NCCCl)Sc1ccc(Cl)cc1`, the growth inhibition is 1%.
Still for that read-out and setting: the value for `O=C1Nc2ccc(Br)cc2C1=Nc1ccc2c(c1)OCO2` was 0%.
Still for that read-out and setting: the value for `CCC(C)OC(=O)Nc1ccc(C)c(NC(=O)OC(C)CC)c1` (stereo unspecified) was 0%.
The same measure, in the same setting: the value for `O=C(O)c1cc2ccc(Cl)cc2c(O)c1C1=CCCCC1` was 5%; that for `CN(C)Cc1cc(N=Nc2ccc(Cl)cc2)ccc1OC(=O)c1ccccc1` was 1%; that for `CN1CCN(C(=O)/C=C/C(=O)c2ccccc2)CC1` was 1%.
Regarding `CCCC/C=C/C(C)(C(=O)OCC)C(=O)OCC`, the growth inhibition is -4%.
Turning to `Cc1nc(-c2cc3cc([N+](=O)[O-])ccc3oc2=O)cs1`, the growth inhibition was -42%.
For the molecule `Cc1nc2ccccc2nc1NNc1ccccc1`, the growth inhibition is 3%.
As for `CN(C)[C@@H]1C(=O)C(C(N)=O)=C(O)[C@@]2(O)C(=O)C3=C(O)c4c(O)cccc4C[C@H]3C[C@@H]12`, the growth inhibition was 9%.
Consider `COc1ccc(NC(=O)CC2SC(=Nc3ccccc3C)NC2=O)c([N+](=O)[O-])c1` (stereo unspecified), for which the growth inhibition was -1%.
The same measure, in the same setting: the value for `COc1cc(O)c2c(c1O)C(=O)c1cc(C)ncc1C2=O` was 39%; that for `CSc1nnc(SC)nn1` was 9%; that for `COc1cc(/C=C2\CCC/C(=C\c3ccc(O)c(OC)c3)C2=O)ccc1O` was 6%.
The same measure, in the same setting: for `CN(C)CCNC(=O)c1cccc2cc([N+](=O)[O-])ccc12` the value was -13%; for `CCC(C)(C)c1ccc(Oc2cccc(C(=O)O)c2)cc1`, -4%; for `CCCCCCSc1ncnc2[nH]ncc12`, -3%.
Same read-out and setting: for `CC(=O)Nc1ccc(/C=C/[N+](=O)[O-])cc1` the value was -4%; for `CCOC(=O)c1[nH]n(-c2ccccc2)c(=O)c1C=NC(=S)C(N)=S`, -2%.
In the case of `CCCC(O)C1CC(C(C)C)CCC1C` (stereo unspecified), the growth inhibition is -1%.
On the same count and under the same terms, the value for `O=[n+]1c2ccccc2n([O-])c2cc(Br)ccc21` was 47%; that for `CN(C)CCNC(=O)c1cccc2c1Oc1c(cccc1[N+](=O)[O-])O2` was -37%; that for `Nc1ncc(-c2ccc(Br)cc2)s1` was 8%.
Consider `Cc1cc2cc3cc(C)c(N)cc3nc2cc1N`, for which the growth inhibition was -7%.
As for `CC12C(=O)OC(=O)C(c3ccccc31)c1ccccc12`, the growth inhibition was -7%.
Same read-out and setting: the value for `c1ccc2c(OCC3CO3)cccc2c1` (stereo unspecified) was -2%; that for `CCOC(=N)c1ccc(O)c(OC)c1` was -3%; that for `Nc1cc(N)c(N=Nc2cccc3c(S(=O)(=O)O)cccc23)cc1N=Nc1cc([N+](=O)[O-])ccc1O` was -14%.
As for `COC(=O)Oc1cc(Cl)c(Cl)cc1Cl`, the growth inhibition was 0%.
Consider `O=C(O)C1CC(c2ccccc2)=NN1c1ccccc1` (stereo unspecified), for which the growth inhibition was -38%.
The same measure, in the same setting: the value for `COc1cc([C@@H]2c3cc4c(cc3[C@@H](Nc3ccc(NC(=O)c5cc([N+](=O)[O-])cn5C)cc3)[C@H]3COC(=O)[C@H]23)OCO4)cc(OC)c1O` was -28%.
Still for that read-out and setting: the value for `O=C(O)c1ccccc1/C=N/N=C1c2ccccc2-c2ccccc21` was -1%; that for `O=C1CC(=O)c2ccccc21` was 0%; that for `Nc1ncnc2c1ncn2C1OC(CO)CC1O` (stereo unspecified) was -7%.

Staying with this test, now noted: S. cerevisiae wt2 strain growth inhibition; at 3.7 µM; active compounds read high.
Take `CS(=O)(=O)SCc1ccc([N+](=O)[O-])cc1`: the growth inhibition is -3%.
Same read-out and setting: the value for `Cc1csc(=S)n1OC(=O)NC1CCCCC1` was 97% (active).
The same measure, in the same setting: the value for `CCOc1ccc(NC(=O)C2=C(C)NC(C)=C(C(=O)Nc3ccc(OCC)cc3)C2c2cccc([N+](=O)[O-])c2)cc1` was -2%; that for `CC(C)(C)N=C(NO)c1ccccc1` was 1%; that for `CCCCC/C(=C(\C#N)C(=O)OCC)c1ccccc1` was -4%.
Still for that read-out and setting: for `O=C(NCCCl)Sc1ccc(Cl)cc1` the value was 0%.
For `O=C1Nc2ccc(Br)cc2C1=Nc1ccc2c(c1)OCO2`, the growth inhibition was -21%.
The same measure, in the same setting: the value for `CCC(C)OC(=O)Nc1ccc(C)c(NC(=O)OC(C)CC)c1` (stereo unspecified) was 1%; that for `O=C(O)c1cc2ccc(Cl)cc2c(O)c1C1=CCCCC1` was 5%; that for `CN(C)Cc1cc(N=Nc2ccc(Cl)cc2)ccc1OC(=O)c1ccccc1` was 2%.
On the same count and under the same terms, the value for `CN1CCN(C(=O)/C=C/C(=O)c2ccccc2)CC1` was 10%; that for `CCCC/C=C/C(C)(C(=O)OCC)C(=O)OCC` was -4%.
Still for that read-out and setting: for `Cc1nc(-c2cc3cc([N+](=O)[O-])ccc3oc2=O)cs1` the value was -24%; for `Cc1nc2ccccc2nc1NNc1ccccc1`, 5%; for `CN(C)[C@@H]1C(=O)C(C(N)=O)=C(O)[C@@]2(O)C(=O)C3=C(O)c4c(O)cccc4C[C@H]3C[C@@H]12`, 14%.
As to `COc1ccc(NC(=O)CC2SC(=Nc3ccccc3C)NC2=O)c([N+](=O)[O-])c1` (stereo unspecified), the growth inhibition was 7%.
Still for that read-out and setting: for `COc1cc(O)c2c(c1O)C(=O)c1cc(C)ncc1C2=O` the value was 60%.
The same measure, in the same setting: the value for `CSc1nnc(SC)nn1` was 5%.
As to `COc1cc(/C=C2\CCC/C(=C\c3ccc(O)c(OC)c3)C2=O)ccc1O`, the growth inhibition was 16%.
Turning to `CN(C)CCNC(=O)c1cccc2cc([N+](=O)[O-])ccc12`, the growth inhibition is -10%.
Same read-out and setting: for `CCC(C)(C)c1ccc(Oc2cccc(C(=O)O)c2)cc1` the value was -4%; for `CCCCCCSc1ncnc2[nH]ncc12`, 6%; for `CC(=O)Nc1ccc(/C=C/[N+](=O)[O-])cc1`, -3%.
The same measure, in the same setting: for `CCOC(=O)c1[nH]n(-c2ccccc2)c(=O)c1C=NC(=S)C(N)=S` the value was 0%; for `CCCC(O)C1CC(C(C)C)CCC1C` (stereo unspecified), 6%; for `O=[n+]1c2ccccc2n([O-])c2cc(Br)ccc21`, 69%.
Same read-out and setting: for `CN(C)CCNC(=O)c1cccc2c1Oc1c(cccc1[N+](=O)[O-])O2` the value was -27%.
As for `Nc1ncc(-c2ccc(Br)cc2)s1`, the growth inhibition is 8%.
On the same count and under the same terms, for `Cc1cc2cc3cc(C)c(N)cc3nc2cc1N` the value was -12%; for `CC12C(=O)OC(=O)C(c3ccccc31)c1ccccc12`, -5%.
On the same count and under the same terms, for `c1ccc2c(OCC3CO3)cccc2c1` (stereo unspecified) the value was 7%; for `CCOC(=N)c1ccc(O)c(OC)c1`, 6%; for `Nc1cc(N)c(N=Nc2cccc3c(S(=O)(=O)O)cccc23)cc1N=Nc1cc([N+](=O)[O-])ccc1O`, -11%.
The same measure, in the same setting: for `COC(=O)Oc1cc(Cl)c(Cl)cc1Cl` the value was -2%; for `O=C(O)C1CC(c2ccccc2)=NN1c1ccccc1` (stereo unspecified), -46%.
On to `COc1cc([C@@H]2c3cc4c(cc3[C@@H](Nc3ccc(NC(=O)c5cc([N+](=O)[O-])cn5C)cc3)[C@H]3COC(=O)[C@H]23)OCO4)cc(OC)c1O`, for which the growth inhibition was -12%.
Same read-out and setting: for `O=C(O)c1ccccc1/C=N/N=C1c2ccccc2-c2ccccc21` the value was 0%.
In the case of `O=C1CC(=O)c2ccccc21`, the growth inhibition is 8%.
For `Nc1ncnc2c1ncn2C1OC(CO)CC1O` (stereo unspecified), the growth inhibition is -3%.
